High-throughput results from PubChem BioAssay.
Bim-Mcl-1: human Bim-Mcl-1 interaction inhibition. Q07820. Bead-based flow cytometry, Bim peptide-Mcl-1 binding. inhibition, % at 10 µM. 190,000 tested, 0.1% active. AID 1009; in the data active = inhibition above about 40%;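 also: 0% = no compound tracer wells and 100% = peptide blocker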
Target sequence (Q07820 whole entry, looked up): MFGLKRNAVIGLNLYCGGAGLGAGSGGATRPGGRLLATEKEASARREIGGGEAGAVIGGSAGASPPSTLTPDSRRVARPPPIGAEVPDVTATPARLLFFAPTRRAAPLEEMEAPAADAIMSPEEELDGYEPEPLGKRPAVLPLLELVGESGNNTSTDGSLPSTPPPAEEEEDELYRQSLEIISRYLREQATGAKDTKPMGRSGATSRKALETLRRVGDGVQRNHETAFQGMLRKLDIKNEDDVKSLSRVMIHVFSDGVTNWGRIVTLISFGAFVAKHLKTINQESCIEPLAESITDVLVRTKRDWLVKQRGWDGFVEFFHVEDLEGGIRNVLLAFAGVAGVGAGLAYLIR
NCF1 inh: blocks human p47phox regulatory protein of NADPH oxidases | P14598 | p47phox/p22phox peptide binding, fluorescence polarization, 2 h | inhibition, % at 24.7 µM | 220,000 tested, 0.53% active | AID 1274;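 active = inhibition above about 30%, limit read from the data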;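 also: 0% = p47phox with labelled peptide and 100% = labelled peptide alone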
14-3-3 Bad inh: disrupts binding of bovine 14-3-3 zeta to phospho-Bad peptide | TR-FRET 14-3-3zeta/Dy647-pBad peptide displacement, 1 h | inhibition, % at 21.7 µM | 220,000 tested, 0.71% active | AID 781;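 active = inhibition above about 70%, limit read from the data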;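 also: 0% = full 14-3-3 plus peptide FRET controls and 100% = background without 14-3-3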
Target sequence (P63103 whole entry, looked up): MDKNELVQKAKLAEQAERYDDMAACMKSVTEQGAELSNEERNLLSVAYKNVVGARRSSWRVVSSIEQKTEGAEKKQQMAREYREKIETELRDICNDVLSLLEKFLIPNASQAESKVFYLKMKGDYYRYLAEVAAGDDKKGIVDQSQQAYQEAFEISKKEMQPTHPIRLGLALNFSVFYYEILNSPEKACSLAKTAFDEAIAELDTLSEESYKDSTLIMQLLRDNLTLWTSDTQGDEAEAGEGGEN
Mcl1 Bid PPI: Mcl-1/Bid interaction inhibition. Q07820. 220,000 tested, 0.97% active. AID 1021. inhibition, % at 21.7 µM. TR-FRET Mcl-1/Bid-Dy647 peptide binding, 1536-well;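 active = compounds that cut the binding signal by more than half at the single screening dose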;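 also: His-tagged Mcl-1 with europium anti-His antibody binding Bid BH3 peptide; 0% = Mcl-1 plus peptide wells and 100% = peptide-only wells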
Mcl1 Noxa PPI: disrupts binding of human Mcl-1 to Noxa peptide | 220,000 tested, 1.5% active | Q07820 | TR-FRET Mcl-1/Noxa peptide binding, 2 h | inhibition, % at 21.7 µM;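 active = compounds that cut the protein-peptide binding signal by more than 50% relative to plate controls in a single-dose test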;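 also: His-tagged Mcl-1 with rhodamine Noxa BH3 peptide and terbium anti-His antibody; 0% = Mcl-1 plus Noxa peptide wells and 100% = peptide-only wells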
* marks the source's active call; other numbers are inactive results; nt = no result given. Shown are actives, neighbours in structure and some others; about 3.2% of the full set was active somewhere.

SMILES | Bim-Mcl-1 | NCF1 inh | 14-3-3 Bad inh | Mcl1 Bid PPI | Mcl1 Noxa PPI
CC1=C(SCCC#N)S/C(=C2\SC(C)=C(SCCC#N)S2)S1 | -7 | 2 | -3 | 96* | 74*
CC1CCC(=C(C#N)c2nc(-c3cc4ccccc4oc3=O)cs2)CC1 (centres undefined) | 0 | -48 | 4 | -16 | 10
O=C(COc1ccc(Cl)cc1Cl)Nc1ccc(CN2CCCCC2)cc1 | -3 | 38* | -4 | -26 | 5
CC1(C)CC(=O)C(N=Nc2ccc(S(=O)(=O)N3CCOCC3)cc2)=C(O)C1 | nt | -6 | 2 | 6 | -22
O=C(COC(=O)c1ccc2ncsc2c1)NC(=O)c1ccccc1 | 3 | -24 | 47 | 27 | 42
COc1ccc(CN2C(=O)c3cccnc3C2O)cc1 (centres undefined) | 0 | -15 | 87* | 92* | 25
COc1ccc(CCNc2ncnc3cc(OC)c(OC)cc23)cc1OC | 0 | 3 | -3 | -21 | 10
COc1ccc(C(=O)C(c2ccccc2)N2CCOCC2)cc1 (centres undefined) | 2 | 3 | 71* | -8 | 3
CCN(CC)c1ccc(NC(=O)CCCOc2cccc(C)c2)cc1 | 1 | -6 | 7 | -49 | 77*
COc1ccc(-n2c(SCC(N)=O)nnc2-c2cccnc2)cc1 | -12 | 1 | -11 | -2 | 24
COc1ccccc1OCCCCCc1c(C)n[nH]c1C | -3 | -8 | 72* | 4 | 10
O=C(N/N=C/c1ccncc1)c1nn(Cc2ccccc2)c(=O)c2ccccc12 | 1 | -8 | -5 | -13 | 5
CC(=O)c1ccc(NC(=O)CSc2ccsc2[N+](=O)[O-])cc1 | -2 | -15 | 15 | -35 | 87*
CC(=O)c1cc(O)c2ccccc2c1O | nt | 13 | 66 | 24 | 80*
O=C(COC(=O)C1CC2C=CC1C2)NCc1ccc(F)cc1 (centres undefined) | -25 | -6 | -7 | -12 | 3
C=CCOc1ccccc1CN1CCSCC1 | 0 | -1 | 80* | 43 | 21
CS(=O)(=O)N1CCC(Oc2ccccc2C(=O)NCCCc2cccnc2)CC1 | 0 | 2 | 15 | 44 | 28
CCn1cc(C(=O)O)c(=O)c2cc(F)c(N/N=C/c3ccccc3[N+](=O)[O-])cc21 | 8 | -20 | 19 | 62* | 55*
NS(=O)(=O)c1ccc(N/C=C\C(=O)c2cccc3ccccc23)cc1 | 10 | -15 | -2 | -32 | 20
CC(C)Cc1csc(NC(=O)c2ccc(Br)cc2)c1C(=O)O | nt | -12 | -9 | -16 | 8
Cc1ccc(NC(=O)Cn2nc(-c3ccccc3Cl)ccc2=O)c(Br)c1 | 0 | -11 | -6 | -13 | -4
C=CCNc1ncnc2c1[nH]c1ccc(C)cc12 | -1 | -19 | 13 | -6 | 26
COc1ccccc1N1CCN(S(=O)(=O)c2ccc3c4c(cccc24)C(=O)N3C)CC1 | -4 | -22 | -6 | 5 | 13
O=C(c1ccccc1)c1n[nH]c(-c2ccccc2)cc1=O | -6 | -11 | -5 | -7 | 11
CCOC(=O)/C=C1\SCC(=O)N1CC(=O)Nc1cccc(F)c1 | 1 | -42 | -5 | -17 | -13
SMILES | Bim-Mcl-1 | NCF1 inh | 14-3-3 Bad inh | Mcl1 Bid PPI | Mcl1 Noxa PPI
COc1cc(/C=C2/NC(=O)N(c3cccc(Cl)c3)C2=O)ccc1O | 10 | 13 | 50 | -1 | 59*
Cc1ccc(-n2c(-c3ccccc3)c[n+]3c2CCc2ccccc2-3)c(C)c1 | 0 | 3 | -14 | 3 | -8
O=C(COC(=O)C1CC2C=CC1C2)NCc1ccco1 (centres undefined) | 0 | -4 | 6 | -15 | 66*
Cc1cccn2c(=O)c(C=O)c(Cl)nc12 | nt | -2 | 10 | 51* | -7
CCOc1c(C(N)=O)c(-c2ccccc2)c2c(=O)[nH]c3ccccc3n12 | -7 | 6 | 8 | 99* | 3
C[N+](C)(C)CCN(Cc1ccc(Cl)cc1)c1ccccn1 | 3 | -8 | 22 | -16 | 33
CC(C)N(C(=O)CSc1nnc(-c2ccc3c(c2)OCO3)n1C)C(C)C | -5 | 1 | 12 | 3 | 16
Nc1nc(C2CC(=O)OC23CCCCC3)cs1 (centres undefined) | -4 | -2 | -1 | -14 | -6
COc1cc(-c2ccc(NC(=O)NC3CC3)c(OC)c2)ccc1NC(=O)NC1CC1 | nt | -3 | 0 | -62 | -1
CCCCCOc1ccc(C(=O)NCCC(=O)NCCCC(=O)OCC)cc1 | nt | -9 | 1 | -9 | 1
CC(=O)CCC(=O)OCC(=O)c1ccc(C(F)(F)F)cc1 | nt | 4 | -5 | -2 | 3
COC(=O)COc1ccc(S(=O)(=O)Nc2ccccc2SC)cc1 | -1 | 91* | -6 | -28 | 6
O=C(COc1ccc(Cl)cc1Cl)NN=C1c2ccccc2-c2ccccc21 | -4 | 12 | 37 | 32 | -4
Cc1cc(N(CCO)CCO)ccc1C(c1ccc(N(CCO)CCO)cc1C)c1ccccc1Cl | 1 | -22 | 3 | 57* | 101*
Cc1ccc(OCC(=O)c2c(O)c3ccccc3oc2=O)cc1C | -3 | -24 | 74* | 7 | 24
Clc1ccc(OCCN2CCCCC2)c(Cl)c1 | 2 | -10 | 36 | 75* | 35
CN(C)Cc1c(-c2ccc(Cl)cc2)nc2ccc(Cl)cn12 | 0 | 0 | -5 | -17 | 7
CSCCC(NS(=O)(=O)c1ccc(Cl)cc1)C(=O)OCC(=O)c1ccc(F)cc1 (centres undefined) | -4 | -16 | -7 | -27 | 0
CC(C)(C)C(=O)NC1CCN(S(C)(=O)=O)CC1 | -2 | -1 | 0 | 58* | 40
CC(O)CNCCNCc1c(OCc2ccccc2)ccc2ccccc12 (centres undefined) | 2 | 11 | 77* | -20 | 16
COc1ccccc1N=Nc1nc(-c2ccccc2)c(-c2ccccc2)[nH]1 | -1 | 119* | 2 | -23 | -3
COCCn1c(=N)c(C(=O)NCc2ccco2)cc2c(=O)n3cc(C)ccc3nc21 | 1 | -5 | -9 | -29 | 9
O=C(NC1CCCCC1)N(Cc1nc2ccccc2c(=O)[nH]1)C1CCCCC1 | -1 | -8 | 36 | -12 | 16
COc1ccc(/C=N/NC(=O)c2cccnc2)c(C(=O)O)c1OC | nt | -4 | -6 | 2 | 7
CCCC[n+]1ccc(-c2nc3ccc([N+](=O)[O-])cc3[nH]2)cc1 | -3 | 5 | 17 | -4 | 14
Cn1cc(Br)c(NC(=O)/C=C/C(=O)O)n1 | nt | 10 | 5 | 18 | 67*
COc1cc(-c2[nH]ncc2CN(C)Cc2cc(C)[nH]n2)cc(OC)c1OC | -2 | 36* | -5 | -21 | 20
O=c1c2c(-c3ccccc3)csc2nc2c3ccccc3c(NCCN3CCOCC3)nn12 | 19 | 74* | 43 | 12 | 17
